Values without a mark were called inactive. For some assays here: Measured potencies and affinities stand elsewhere. Active and inactive are the calls of the source. Unless noted, no rule for the calls is given here.
How the values were obtained:
[1] = antimalarial activity against Dd2 strain (AID 2302;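 active = growth inhibition above 50% at the single 2 µM test dose, taken to imply half-maximal potency below 2 µM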;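 also: 0% = DMSO untreated growth and 100% = chloroquine plus artemisinin killed control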); conditions: P. falciparum Dd2 in RBCs, LDH growth readout, 72 h; at 2 µM; hits give high values
[2] = HepG2 cytotoxicity, primary screen, cytotoxicity control for P. falciparum antimalarial project, cell-based, ATP luminescence (AID 2303;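 active = inhibition above 50%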;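 also: 0% = DMSO wells and 100% = digitonin-killed cells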); conditions: HepG2 viability, 24-48 h, at 10 µM, hits give high values
[3] = molecular target: L-lactate dehydrogenase (Plasmodium falciparum (isolate CDC / Honduras)) (UniProt Q27743); assay: PfLDH activity inhibition – cell lysate, 3D7 strain, counter-screen for P. falciparum growth inhibition project (AID 2304);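 also: 0% = vehicle and 100% = reference inhibitor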; conditions: P. falciparum 3D7 crude extract, LDH APAD/NBT absorbance; at 2 µM; hits give high values
L-lactate dehydrogenase (Plasmodium falciparum (isolate CDC / Honduras)), sequence (Q27743 whole entry, looked up): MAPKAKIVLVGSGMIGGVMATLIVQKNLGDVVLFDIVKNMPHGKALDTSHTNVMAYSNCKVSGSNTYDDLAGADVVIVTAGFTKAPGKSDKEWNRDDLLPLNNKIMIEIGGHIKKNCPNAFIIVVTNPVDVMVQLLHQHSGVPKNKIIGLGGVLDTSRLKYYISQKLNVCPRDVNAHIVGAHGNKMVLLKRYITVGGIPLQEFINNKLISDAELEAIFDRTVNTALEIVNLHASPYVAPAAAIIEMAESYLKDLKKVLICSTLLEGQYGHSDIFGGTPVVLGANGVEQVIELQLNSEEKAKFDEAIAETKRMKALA

[4] = inhibition of 3D7 malaria parasite growth – strain 3D7 (AID 2306);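 also: 0% = DMSO wells and 100% = chloroquine plus artemisinin control wells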; conditions: P. falciparum 3D7 erythrocytic growth, LDH absorbance, 72 h; at 2 µM; hits give high values
[5] = molecular target: Calcium-dependent protein kinase 1 (Plasmodium falciparum (isolate 3D7)) (UniProt P62344); assay: PfCDPK1 kinase inhibitors, biochemical, TCAMS library (AID 1159585; cut-off not given, nearly all actives have IC50 up to about 0.98 µM;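 also: inhibitors leave more ATP so luminescence rises with inhibition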); conditions: recombinant PfCDPK1, Kinase-Glo ATP depletion luminescence
Calcium-dependent protein kinase 1 (Plasmodium falciparum (isolate 3D7)), sequence (P62344 whole entry, looked up): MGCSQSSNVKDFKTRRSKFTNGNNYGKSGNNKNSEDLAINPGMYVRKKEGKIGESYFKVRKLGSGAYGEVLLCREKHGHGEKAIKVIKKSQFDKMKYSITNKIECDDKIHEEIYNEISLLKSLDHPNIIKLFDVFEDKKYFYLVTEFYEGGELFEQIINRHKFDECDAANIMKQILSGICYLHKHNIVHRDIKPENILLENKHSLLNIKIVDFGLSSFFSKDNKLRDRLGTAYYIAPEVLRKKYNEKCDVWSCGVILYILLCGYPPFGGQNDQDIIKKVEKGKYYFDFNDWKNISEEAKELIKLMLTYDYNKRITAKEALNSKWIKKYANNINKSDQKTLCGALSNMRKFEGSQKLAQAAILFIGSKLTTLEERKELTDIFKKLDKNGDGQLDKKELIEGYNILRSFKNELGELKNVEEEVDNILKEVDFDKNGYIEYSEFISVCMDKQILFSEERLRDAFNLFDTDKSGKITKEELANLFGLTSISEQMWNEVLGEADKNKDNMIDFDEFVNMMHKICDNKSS

[6] = molecular target: Plasmodium falciparum protein kinase 6 (PK6, PF3D7_1337100) (UniProt Q8IDW1); assay: PfPK6 kinase inhibitors, biochemical, TCAMS library (AID 1159586); conditions: recombinant PfPK6, Kinase-Glo ATP depletion luminescence
Plasmodium falciparum protein kinase 6 (PK6, PF3D7_1337100), sequence (Q8IDW1 1-305): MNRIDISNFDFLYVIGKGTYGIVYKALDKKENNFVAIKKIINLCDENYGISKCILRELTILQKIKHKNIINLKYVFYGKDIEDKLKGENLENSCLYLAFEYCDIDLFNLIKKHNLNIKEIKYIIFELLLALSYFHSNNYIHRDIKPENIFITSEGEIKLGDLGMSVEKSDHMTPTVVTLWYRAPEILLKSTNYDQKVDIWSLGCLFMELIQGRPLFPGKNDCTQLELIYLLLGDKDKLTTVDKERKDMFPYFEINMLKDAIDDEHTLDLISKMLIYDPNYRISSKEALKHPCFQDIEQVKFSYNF

[7] = molecular target: Protein kinase 7 (PK7), Plasmodium falciparum 3D7 (PF3D7_0213400) (UniProt Q7YTF7); assay: inhibition of Plasmodium PK7 catalytic activity – biochemical, TCAMS antimalarial set, Kinase-Glo luminescence (AID 1159587); conditions: recombinant PfPK7, Kinase-Glo ATP depletion luminescence
Protein kinase 7 (PK7), Plasmodium falciparum 3D7 (PF3D7_0213400), sequence (Q7YTF7 1-343): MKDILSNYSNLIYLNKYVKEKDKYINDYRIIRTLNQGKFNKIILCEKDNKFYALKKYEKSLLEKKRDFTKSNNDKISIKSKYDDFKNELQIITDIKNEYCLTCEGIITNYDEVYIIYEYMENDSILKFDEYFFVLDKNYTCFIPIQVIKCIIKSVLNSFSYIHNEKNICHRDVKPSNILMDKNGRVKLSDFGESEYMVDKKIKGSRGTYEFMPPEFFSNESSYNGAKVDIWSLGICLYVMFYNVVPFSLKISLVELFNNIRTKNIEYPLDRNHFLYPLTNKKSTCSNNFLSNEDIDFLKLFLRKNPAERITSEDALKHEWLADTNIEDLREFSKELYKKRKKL

[8] = molecular target: Calcium-dependent protein kinase 4 (Plasmodium falciparum (isolate 3D7)) (UniProt Q8IBS5); assay: PfCDPK4 kinase inhibitors, biochemical, TCAMS library (AID 1159588; cut-off not given, nearly all actives have IC50 up to about 0.91 µM); conditions: recombinant PfCDPK4, Kinase-Glo ATP depletion luminescence
Calcium-dependent protein kinase 4 (Plasmodium falciparum (isolate 3D7)), sequence (Q8IBS5 whole entry, looked up): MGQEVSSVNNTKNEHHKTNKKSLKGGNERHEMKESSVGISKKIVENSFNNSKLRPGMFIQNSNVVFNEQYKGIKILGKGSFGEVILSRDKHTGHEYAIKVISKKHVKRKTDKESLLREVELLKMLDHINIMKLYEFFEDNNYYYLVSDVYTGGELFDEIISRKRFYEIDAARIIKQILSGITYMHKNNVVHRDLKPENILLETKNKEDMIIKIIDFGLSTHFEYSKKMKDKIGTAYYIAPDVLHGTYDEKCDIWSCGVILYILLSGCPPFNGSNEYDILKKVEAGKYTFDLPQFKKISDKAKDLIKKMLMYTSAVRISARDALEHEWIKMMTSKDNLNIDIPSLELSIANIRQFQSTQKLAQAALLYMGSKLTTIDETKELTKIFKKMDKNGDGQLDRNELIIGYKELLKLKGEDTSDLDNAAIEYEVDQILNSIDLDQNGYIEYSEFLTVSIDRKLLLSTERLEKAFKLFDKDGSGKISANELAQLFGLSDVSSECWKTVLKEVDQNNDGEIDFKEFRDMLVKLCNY

| SMILES | growth inhibition [1] | inhibition [2] | inhibition [3] | growth inhibition [4] | outcome [5] | outcome [6] | outcome [7] | outcome [8] |
| --- | --- | --- | --- | --- | --- | --- | --- | --- |
| CC(C)CCN1CCC(Oc2ccc(NC(=O)c3ccccc3)cc2Cl)CC1 | 88% (active) | 17% | 5% | 87% (active) | inactive | inactive | inactive | inactive |
| CCN(CC)CCCC(C)Nc1ccnc2[nH]c3ccccc3c12 (stereo unspecified) | 38% | 0% | 6% | 82% (active) | inactive | inactive | inactive | inactive |
| CCCC1N=C(N)N=C(N)N1c1ccc(C)c(C)c1 (stereo unspecified) | -2% | 7% | -3% | 95% (active) | inactive | inactive | inactive | inactive |
| Cc1ccc(CON2C(N)=NC(N)=NC2(C)C)cc1C | 88% (active) | 64% (active) | -9% | 92% (active) | inactive | inactive | inactive | inactive |
| CC1CCN(C(=O)C(Cc2c[nH]c3ccccc23)NS(=O)(=O)c2ccc(Cl)cc2)CC1 (stereo unspecified) | 99% (active) | -22% | -4% | 100% (active) | inactive | inactive | inactive | inactive |
| O=C(NCCCN1CCOCC1)c1ccc(-c2cccc(NC(=O)c3ccc(Cl)c(Cl)c3)c2)cc1 | 68% (active) | 3% | 3% | 100% (active) | inactive | inactive | inactive | inactive |
| N#CCCN1CCN(Cc2cccc(-c3ccc(-c4nc5ccc(F)cc5[nH]4)cc3)c2)CC1 | 35% | 18% | -2% | 100% (active) | inactive | inactive | inactive | inactive |
| Cc1ccc(C2CCN(CCCCNC(=O)c3ccc(NC(=O)c4ccc(Cl)cc4)cc3)CC2)c(OCC2CC2)c1 | 95% (active) | 63% (active) | 0% | 101% (active) | inactive | inactive | inactive | inactive |
| CC(=O)N(C)/N=C/[C@H](CCc1ccccc1)NC(=O)[C@H](CC(C)C)NC(=O)c1cccc(OCCN2CCOCC2)c1 | 65% (active) | 5% | 5% | 89% (active) | inactive | inactive | inactive | inactive |
| NC1CCCN(Cc2cccc(-c3cccc(-c4nc5ccccc5[nH]4)c3)c2)C1 (stereo unspecified) | 61% (active) | 24% | -5% | 101% (active) | inactive | inactive | inactive | inactive |
| COc1ccc(OC)c2c1C[C@@H]1NC[C@H]2c2c(OC)ccc(OC)c21 | 3% | 2% | 1% | 99% (active) | inactive | inactive | inactive | inactive |
| CCOc1ccc2c(c1)OC(c1ccccc1)(C(F)(F)F)NC2=O (stereo unspecified) | 98% (active) | -7% | -2% | 100% (active) | inactive | inactive | inactive | inactive |
| O=C(N[C@@H](CC1CCCCC1)C(=O)NC1CC1)c1ccc(O)c(-c2cccc(C(F)(F)F)c2)c1 | 47% | -5% | -4% | 99% (active) | inactive | inactive | inactive | inactive |
| COc1ccc(C2CC(c3cccs3)=NN2C(=O)c2ccccc2)cc1OC (stereo unspecified) | 83% (active) | 5% | 5% | 99% (active) | inactive | inactive | inactive | inactive |
| Cc1nn(CCOC(=O)NC(NCC2COc3ccccc3O2)C(Cl)(Cl)Cl)cc1[N+](=O)[O-] (stereo unspecified) | 99% (active) | -9% | 2% | 99% (active) | inactive | inactive | inactive | inactive |
| O=C(/C=C/c1ccc(Cl)c(Cl)c1)NCCCCCN1CCC(NC(=O)Nc2ccc(C(F)(F)F)cc2)CC1 | 34% | 58% (active) | 3% | 94% (active) | inactive | inactive | inactive | inactive |
| NC1=NC2(CCCCC2)N(OCCCCCCN2C(=O)c3ccccc3C2=O)C(N)=N1 | 16% | 20% | 1% | 98% (active) | inactive | inactive | inactive | inactive |
| O=C(/C=C/c1ccc(Cl)cc1)NCCCCCN1CCCN(C(=O)Nc2ccc(F)c(Cl)c2)CC1 | 6% | 29% | 1% | 94% (active) | inactive | inactive | inactive | inactive |
| COC(=O)c1cccc(CNCc2ccc(-c3ccc(-c4nc5ccc(C(F)(F)F)cc5[nH]4)cc3)cc2)c1 | 98% (active) | 22% | 0% | 101% (active) | inactive | inactive | inactive | inactive |

| SMILES | growth inhibition [1] | inhibition [2] | inhibition [3] | growth inhibition [4] | outcome [5] | outcome [6] | outcome [7] | outcome [8] |
| --- | --- | --- | --- | --- | --- | --- | --- | --- |
| CCN1[C@@H](c2ccc(Cl)cc2)[C@@H](CNCc2ccccc2O)C[C@@]1(C)CO | 99% (active) | 47% | -3% | 99% (active) | inactive | inactive | inactive | inactive |
| COc1ccc2ccccc2c1C=NNc1cc(C)nc2c(C)cccc12 | 94% (active) | -3% | -4% | 102% (active) | inactive | inactive | inactive | inactive |
| O=S(=O)(Nc1cccc(CCN2CCCCC2CCN2CCCC2)c1)c1ccc2ccccc2c1 (stereo unspecified) | 40% | 22% | -2% | 91% (active) | inactive | inactive | inactive | inactive |
| COc1cccc(CCc2cccc(CNC(C)=O)c2)c1 | -2% | 2% | -2% | 88% (active) | inactive | inactive | inactive | inactive |
| Cc1cc(NN=Cc2ccccn2)c2cc(F)ccc2n1 | 96% (active) | 9% | 5% | 100% (active) | inactive | inactive | inactive | inactive |
| CC(Cc1ccc(CNC(=O)c2ccc(CC(C)NCCc3cccc(Cl)c3)cc2)cc1)NCCc1cccc(Cl)c1 (stereo unspecified) | 66% (active) | 99% (active) | -2% | 99% (active) | inactive | inactive | inactive | inactive |
| O=C(COc1ccccc1)NC1CCN(c2ccnc3cc(Cl)ccc23)C1 (stereo unspecified) | 35% | 22% | -5% | 101% (active) | inactive | inactive | inactive | inactive |
| OC1CCCN(Cc2ccc(-c3ccc(-c4nc5ccccc5[nH]4)cc3)cc2)C1 (stereo unspecified) | 77% (active) | 46% | -4% | 100% (active) | inactive | inactive | inactive | inactive |
| CC(C)c1ccc(-c2noc(SCC(=O)N(C)c3ccc(F)cc3)n2)cc1 | 77% (active) | 7% | 3% | 84% (active) | inactive | inactive | inactive | inactive |
| COc1ccc(C(=O)[C@H]2C[C@@H]2CN(C)CC(O)c2cc(C)c(OC)cc2C)cc1 (stereo partly specified) | 77% (active) | 8% | -3% | 90% (active) | inactive | inactive | inactive | inactive |
| Fc1ccc(NC(=S)NN=Cc2ccccn2)cc1 | 67% (active) | 56% (active) | -1% | 95% (active) | inactive | inactive | inactive | inactive |
| COc1ccc(-c2ccc(NC(=O)c3ccc(Cl)cc3)cc2)cc1CN1CCN(C)CC1 | 23% | 36% | 7% | 86% (active) | inactive | inactive | inactive | inactive |
| CC(=O)Nc1ccc(CN2CCC(NC(=O)c3cc(-c4ccc(N(C)C)cc4)cs3)C2)cc1 (stereo unspecified) | 1% | 15% | 5% | 83% (active) | inactive | inactive | inactive | inactive |
| NC1=NC2(CCCCC2)N(OCCOc2ccc(Cc3ccccc3)cc2)C(N)=N1 | 22% | 34% | 2% | 86% (active) | inactive | inactive | inactive | inactive |
| Cc1cc(-c2nc3ccc(N4CCN(C)CC4)cc3[nH]2)nn1Cc1cc(Cl)ccc1OCC(C)C | 67% (active) | 41% | 1% | 99% (active) | inactive | inactive | inactive | inactive |
| CC(=O)Nc1nc(C(=O)Nc2cccc(-c3ccc(-c4nc5ccccc5[nH]4)cc3)c2)cs1 | 60% (active) | 88% (active) | -2% | 101% (active) | inactive | inactive | inactive | inactive |
| CCOC(=O)C1=C(C)N=c2sc(=Cc3cc(Cl)ccc3O)c(=O)n2C1c1ccc2c(c1)OCO2 (stereo unspecified) | 91% (active) | -2% | -1% | 96% (active) | inactive | inactive | inactive | inactive |
| CO/C(=C\C=C\c1cc2cc(Cl)c(Cl)cc2[nH]1)C(=O)NCCCN1CCN(c2cccc(Cl)c2)CC1 | 77% (active) | 58% (active) | 3% | 100% (active) | inactive | inactive | inactive | inactive |

— PubChem BioAssay
